Results filed as inconclusive are left out. The source made the active and inactive calls. The call rests on the fitted dose curve; in most records, active means well fitted curve in either direction with a large enough effect; inconclusive means small, poorly fitted or top-dose-only effect; inactive means no such curve, though single readings can be large or run the other way.
biological target: Lysosomal alpha-glucosidase (Homo sapiens) (UniProt P10253); test: Confirmation of Inhibitors and Activators of Purified Human alpha-Glucosidase Using an Alternate Red Fluorescent Susbtrate; details: purified enzyme, red fluorogenic substrate; series mostly up to 63.4 µM
Method in brief: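 Recombinant human alpha-glucosidase (4 nM) with resorufin-[…] (400 uM) in 50 mM citrate buffer pH 5.0, 0.005% Tween-20, 20 min at room temperature, stopped at pH 10. AC50 from Hill fits.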

Compound | Potency
CCCN1CNc2c(c(=O)[nH]c(=S)n2CCc2ccc3c(c2)OCCO3)C1 | 1120 nM (active)
CCCN1CNc2c(c(=O)[nH]c(=S)n2CCC(C)C)C1 | inactive
COc1ccc(CCn2c(=S)[nH]c(=O)c3[nH]cnc32)cc1OC | inactive
CCCN1CNc2c(c(=O)[nH]c(=S)n2CCc2ccc(Cl)cc2)C1 | 11200 nM (active)
Cc1ccc(N2CCN(S(=O)(=O)c3ccc4c(c3)CC(=O)N4)CC2)cc1 | inactive
CC(O)[C@@H](O)[C@H]1CNc2nc(N)[nH]c(=O)c2N1 (stereo partly specified) | inactive
CC(=O)N1CCN(S(=O)(=O)c2ccc3c(c2)CC(=O)N3)CC1 | 14900 nM [inhibitor] (active)
OC[C@H]1NC[C@@H](O)[C@@H]1O | inactive
CCCN1CNc2c(c(=O)[nH]c(=S)n2Cc2ccc(OC)c(OC)c2)C1 | 2820 nM (active)
O=C1Cc2cc(S(=O)(=O)N3CCN(c4ccc(O)cc4)CC3)ccc2N1 | 2370 nM [inhibitor] (active)
CCCN1CNc2c(c(=O)[nH]c(=S)n2CCc2ccccc2Cl)C1 | 2510 nM (active)
CCCN1CNc2c(c(=O)[nH]c(=S)n2CCC)C1 | inactive
CCCN1CNc2c(c(=O)[nH]c(=S)n2CCc2ccc(Cl)cc2Cl)C1 | 1260 nM (active)
CCCN1CNc2c(c(=O)[nH]c(=S)n2CCc2cc(Cl)ccc2Cl)C1 | 794 nM (active)
CCCN1CNc2c(c(=O)[nH]c(=S)n2CCc2c(OC)cccc2OC)C1 | 14100 nM (active)
CC(=O)c1ccc(N2CCN(S(=O)(=O)c3ccc4c(c3)OCC(=O)N4)CC2)cc1 | inactive

— PubChem BioAssay AID2110 (National Center for Advancing Translational Sciences (NCATS), 2009)
